Among the data in PubChem BioAssay (NCI) are growth values, retold here.

This is part of a sample that, as a whole, favours compounds with a hit. Of some 83,000 tested, about 20% had one in any assay.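 Each cell line was grown in a 96-well plate and treated with one concentration of compound for 48 hours. Values below 10 were considered active.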 A number with no mark means an inactive call. Active and inactive are the calls of the source.

The test relates to HT29 colon. The test can be described thus: NCI-60 one-dose screen, 48 h (100 = growth as untreated, 0 = no growth, -100 = all killed). Particulars: 10 µM unless noted. Here is the method:
Growth inhibition of the HT29 human tumor cell line is measured as a screen for anti-cancer activity. Cells are grown in 96 well plates and exposed to the test compound for 48 hours. Compounds are tested at a single concentration, which is 10^-5 M for most compounds. The reported endpoint is percent growth (GI% or GIPRCNT), where numbers from 0 - 100% represent growth inhibition, and numbers from -100% - 0 represent cell death. For example, a value of 40 represents 60% growth inhibition. A value of 0 means no net growth occurred over the course of the experiment. A value of -40 indicates 40% of cells at the beginning of the experiment died by the end of the experiment. A value of -100 means all cells are dead at the end of the experiment.
NCI-60 Human Tumor Cell Lines Screen was performed using the standard one-dose NCI protocol, which is described in more detail at https://dtp.cancer.gov/discovery_development/nci-60/default.htm.
Compounds with GIPRCNT values below 10 were considered active. Activity score was based on GIPRCNT using the following formula: […]
Score is 0 for GIPRCNT values of 100 or above, 50 for GIPRCNT values of 0, and 100 for GIPRCNT values of -100.
Take `Cn1cc(-c2csc(-c3ccccc3)n2)c2cccnc21`: the growth was -67.5% [100 µM] (active).
To `COc1cccc(-c2nn(-c3ccccc3)cc2-c2ccnc(NCCNC(=O)c3ccccc3)c2)c1` belongs 15.9%; to `N#CC1=C(/N=C/c2ccccc2)Oc2c(ccc3ccccc23)C1c1ccccc1` (stereo not given), 4.48% (active).
To `O=C(NC(Cc1nnc2n(Cc3ccccc3)c(=O)c3c4c(sc3n12)CCCC4)c1ccc(Cl)cc1)c1ccccc1` (stereo not given) belongs 89.1%.
With `O=C(c1ccc(Nc2nccc(NCCCCNc3ccnc4cc(Cl)ccc34)n2)cc1)N1CCCCC1`, the growth is -11.3% (active).
Next, `Cc1ccc(-c2cc(-c3cccnc3)[nH]c(=O)c2C#N)cc1`: 107%; `Cc1nn(-c2ccccc2)c(Cl)c1/C=C(/NC(=O)c1ccccc1)c1nc2ccccc2[nH]1`: 75.3%; `COc1ccc(Nc2nnc(SCc3ccccc3F)s2)cc1`: 116%.
Consider `Cc1ccc(NCCN(C)C)c2c(=O)c3ccccc3sc12`, for which the growth is -38.3% (active).
Take `Cc1ccc(N(C(=O)CCc2c[nH]c3ccccc23)[C@H](C(=O)Nc2ccc(Cl)cc2)c2cccc([N+](=O)[O-])c2)cc1`: the growth was 86.5%.
Next, `O=C(Nc1cccc2c(O)c(N=Nc3ccc(S(=O)(=O)Nc4nccs4)cc3)cc(N=Nc3ccc(S(=O)(=O)Nc4nccs4)cc3)c12)C(Cl)Cl`: 62.8%; `COc1ccc(-c2ccc3c(c2)sc2nc(-c4ccc(F)cc4)cn23)cc1`: 82.8%; `c1ccc2c(c1)nc(CN1CCOCC1)n1cc(N3CCCC3)nc21`: 111%.
Next, `COc1cccc(-c2nc3sccn3c2-c2ccnc(NCCNS(=O)(=O)c3ccc(C(F)(F)F)cc3)c2)c1`: 35.7%.
Next, `COc1cc2c(cc1-c1c(C)noc1C)ncc1nc(C3CCCCC3)n(C3CCC(OC(F)F)CC3)c12` (stereo not given): 19.9%; `Cc1ccc(CCC(=O)Nc2ncc(Cc3cc(Cl)ccc3Cl)s2)o1`: 4.92% (active); `Cn1ccc2c(c1=O)C(=O)c1nccc3c1c-2nc1ccccc13`: -76.7% (active).
Take `C=C1C(=O)O[C@H]2[C@H]1CC/C(CNC(=O)/C=C/c1ccc(Cl)cc1Cl)=C\CC[C@@]1(C)O[C@@H]21`: the growth is -58.4% (active).
Next, `COc1ccc(C2=Nc3c(N)ncnc3NC(c3ccc4c(c3)OCO4)C2)cc1` (stereo not given): 93.2%; `Cc1cc(NCc2cc(Nc3ccnc4cc(Cl)ccc34)ccc2F)nc(N2CCN(c3ccccc3)CC2)n1`: 13.6%.
To `N#C/C(=C\c1ccc(Br)cc1)n1nnc2cc(F)c(F)cc21` belongs 13.2%; to `Cc1cc(C)c2c(-c3nnc(N)s3)cc(=O)oc2c1`, 112%; to `O=S(=O)(NCCCNc1cc(-c2c(-c3cccc(O)c3)nc3sccn23)ccn1)c1cccc(Cl)c1`, 50.2%.
To `CCCCCCCCCOc1c(OC)cc(C2CC(=O)Nc3c2c(C)nn3-c2nc3ccccc3[nH]2)cc1OC` (stereo not given) belongs -37.9% (active).
As for `C=C1C(=O)O[C@H]2[C@H]1CC/C(COC(=O)C(=O)c1c[nH]c3ccc(OC)cc13)=C\CC[C@@]1(C)O[C@@H]21`, the growth is -69.7% (active).
To `CN(C)CCC=C1c2ccccc2C(C)(C)c2ccccc21` belongs 30.5%.
As for `Cc1ccc(Nc2nc(N)nc(CSCC(=O)NN)n2)cc1`, the growth is 106%.
To `C=C(C)[C@@H]1CC[C@]2(C)[C@H](CC=C3[C@@H]4CC(C)(C)CC[C@]4(C(N)=O)CC[C@]32C)[C@@]1(C)CCC#N` belongs 39.3%; to `O=c1ssc(Cl)c1-c1ccccc1`, 103%.
Take `CN1CCN(CC(=O)Nc2nc(-c3cccc(NS(=O)(=O)c4cccc5c(N(C)C)cccc45)c3)cs2)CC1`: the growth was 35.2%.
Next, `O=Cc1ccc(O)c2ncccc12`: 87.7%.
To `COc1cccc(-c2nn(-c3ccccc3)cc2-c2ccnc(NCCCNC(=O)Nc3ccc(Cl)c(Cl)c3)c2)c1` belongs -36.4% (active); to `NS(=O)(=O)c1cnccc1Sc1ccncc1S(N)(=O)=O`, 113%; to `CCN(CC)c1ccc(C(=O)c2ccc(N(CC)CC)cc2)cc1`, 4.92% (active).
To `CC/C=C/C/C=C/C/C=C/C/C=C/C/C=C/C/C=C/CCC(=O)Nc1ccn([C@@H]2O[C@H](CO)[C@@H](O)C2(F)F)c(=O)n1` belongs 36.4%; to `COc1ccc(/C=C/c2c(C(=O)/C=C/c3ccc(F)cc3)c(C)nc3ccccc23)cc1`, 23.6%; to `CC(=O)OC[C@H]1OC(Sc2sc(C(=O)c3ccc(Br)cc3)c(N)c2-c2nc3ccccc3s2)[C@H](OC(C)=O)[C@@H](OC(C)=O)[C@@H]1OC(C)=O` (stereo not given in full), 63.1%.
With `CC(C)(C)OC(=O)Nc1ccc2c(c1)C(NC(=O)Nc1cccc(C#N)c1)CC(C)(C)O2` (stereo not given), the growth was 55%.
Regarding `Cc1ccc2nc(NC(=O)CSc3nc(-c4ccccc4)c(C#N)c(=O)n3Cc3ccccc3)sc2c1`, the growth is 105%.
`Cc1ccc2[nH]c(=O)c3c(c2c1)OC(N)=C(C#N)C31c2cc(Br)ccc2-c2ccc(Br)cc21`: the growth was 39.7%.
